Drawing on PubChem BioAssay (NCI), this text covers growth inhibition for 38 compounds.

Compounds without any hit were thinned out: in the full panel of roughly 79,000, 15% have a hit. Calls of active or inactive are those of the source. Rule as the data show it: active = growth inhibition above about 70%; inactive = the rest.

This assay can be described thus: NCI Yeast Anticancer Drug Screen. Data for the rad50 strain (AID 155).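 Also: 0% = growth of vehicle-only cultures of the same strain.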 The note with it: S. cerevisiae rad50 strain growth inhibition; at 100.0 µM; stronger effect = higher value. The gist of the method: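 A DNA repair-deficient yeast mutant serves as the test organism; compound-induced growth inhibition is calculated against vehicle-treated cells.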
As to `O=[N+]([O-])c1cc[n+]([O-])cc1`, the growth inhibition is 99% (active).

Take `CC1(C)CC(=O)C(/C=N/c2nc(-c3ccccc3)cs2)=C(O)C1`: the growth inhibition is 84% (active).

Take `Nc1nc(N)c2nc(CNc3ccc(C(=O)NC(CCC(=O)O)C(=O)O)cc3F)cnc2n1` (stereo not drawn): the growth inhibition is 74% (active).

For the compound `COC(=O)CC1(O)C(/C=C/c2ccccc2)C(C(=O)OC)C(=O)C(C(=O)OC)C1C(=O)OC` (stereo not drawn), the growth inhibition is 4% (inactive).

For the compound `CC(C)(C)c1ccc(NS(=O)(=O)c2ccc(N)cc2)cc1`, the growth inhibition was 37% (inactive).

With `CCN(CC)CCNc1ccc([N+](=O)[O-])c2nc3ccccc3c(N)c12`, the growth inhibition was 84% (active).

Consider `CCCCN(CCCC)C(=O)/C=C/c1ccccc1`, for which the growth inhibition is 89% (active).

On to `O=c1[nH]c(-c2ccccc2)nc2c1sc1nc3ccccc3n12`, for which the growth inhibition is -9% (inactive).

With `O=[N+]([O-])c1ccc2c(c1)/C(=N/N=C1c3ccccc3Cc3ccccc31)c1cc([N+](=O)[O-])cc([N+](=O)[O-])c1-2`, the growth inhibition was 94% (active).

Regarding `CC(C)C(C)/C=C\C(C)C1CCC2C3=CC=C4CC(O)CCC4(C)C3CCC21C` (stereo not drawn), the growth inhibition was 22% (inactive).

With `O=C1Nc2ccc(Br)cc2C1=Nc1ccc2c(c1)OCO2`, the growth inhibition is -10% (inactive).

As for `CCCCOCn1c(=O)[nH]c(=O)c2cc(Br)ccc21`, the growth inhibition was -15% (inactive).

Consider `Cc1ccc(S/C(=C\C(=O)O)c2ccccc2)cc1`, for which the growth inhibition was 52% (inactive).

For `O=[N+]([O-])/C=C/c1cc(Cl)c(/C=C/[N+](=O)[O-])cc1Cl`, the growth inhibition is 94% (active).

On to `Cc1cc(S(=O)(=O)Nc2nnc3cnc4ccccc4n23)c(S)cc1Cl`, for which the growth inhibition was 37% (inactive).

For `O=C(/C=C/c1cc(Cl)cc(Cl)c1O)c1cccc(O)c1`, the growth inhibition was 97% (active).

With `NC1CCCCC1N.Nc1c(N=Nc2ccc(-c3ccc(N=Nc4cc(S(=O)(=O)[O-])c5ccccc5c4N)cc3)cc2)cc(S(=O)(=O)[O-])c2ccccc12.[OH3+].[OH3+].[Pt+4]`, the growth inhibition is 70% (active).

As to `COC(=O)CCC(NC(=S)N/N=C(\C)c1ccccn1)C(=O)OC` (stereo not drawn), the growth inhibition was 93% (active).

`NC(=O)C(=O)NNc1ccccc1`: the growth inhibition is 97% (active).

With `COc1cc(C2SCC(=O)N2c2ccc(-c3ccc(-n4c(-c5ccccc5)nc5ccccc5c4=O)cc3)cc2)ccc1O` (stereo not drawn), the growth inhibition is 21% (inactive).

Regarding `COc1ccc(/C=C/c2sc3ccccc3[n+]2CCCCI)cc1OC`, the growth inhibition is 93% (active).

On to `Cc1c(C(C)C)cc(OCCO)cc1C(C)C`, for which the growth inhibition was 73% (active).

Turning to `Cc1cc(NCCCCCCCCNc2cc(C)nc3cc(N)ccc23)c2ccc(N)cc2n1`, the growth inhibition is 96% (active).

Take `C=C(Cl)COC(=O)Nc1cccc(Cl)c1`: the growth inhibition was 97% (active).

As to `CC(=O)OC1CC2C(C)(C)C(=O)C=C[C@]2(C)C2CCC3(C)C(=CCC3[C@H](CO)C[C@H](O)C(=O)C(C)(C)O)[C@]12C` (stereo partly drawn), the growth inhibition was 62% (inactive).

Turning to `COc1ccc(/C=C/C(=O)c2ccccc2)cc1OC`, the growth inhibition was 96% (active).

Turning to `COc1c(O)c(C=O)c(Br)c(C=O)c1O`, the growth inhibition is 86% (active).

With `O=[N+]([O-])c1cc(Cl)cnc1Br`, the growth inhibition is 98% (active).

Take `Cc1ccc2c(c1)C1(SC(C)C(=O)N1c1ccc(Cl)cc1)C(=O)N2` (stereo not drawn): the growth inhibition is 99% (active).

For `COc1cc(CSc2ccc(O)cc2)cc(O)c1O`, the growth inhibition is 6% (inactive).

As to `Cc1ccc2c3ccc4c(c3n(C)c2c1)C(=O)C=CC4=O`, the growth inhibition is 53% (inactive).

`O=C(Nc1ccc(Cl)cc1)Nc1nnc2nc(C(C(=O)c3cccc([N+](=O)[O-])c3Cl)c3nc4nnc(NC(=O)Nc5ccc(Cl)cc5)n4[nH]c3=O)c(=O)[nH]n12`: the growth inhibition is 31% (inactive).

Take `O=C(O)C1CC(c2ccccc2)=NN1c1ccccc1` (stereo not drawn): the growth inhibition is 95% (active).

With `CCCCc1ccc(-n2c(C)c(COC(=O)NC)c(COC(=O)NC)c2C)cc1`, the growth inhibition is 90% (active).

Regarding `CCC(=O)c1cc(C(=O)C(=S)SC)cc(C(=O)C(=S)SC)c1`, the growth inhibition was 89% (active).

As for `CCn1c(O)c(C=Nc2ccccc2)s/c1=N/Nc1nc(-c2ccccc2)cs1`, the growth inhibition is 11% (inactive).

For the compound `Cc1ccccc1N=C(NO)c1ccccc1`, the growth inhibition is 97% (active).

As for `Cc1nc2ccccc2nc1NNc1ccccc1`, the growth inhibition was 60% (inactive).
